PubChem BioAssay
The source made the active and inactive calls. Unless noted, how the calls were made is not given here.

Tests used:
[1] = anti-His antibody binders, primary screen, artefact control for SMM control protein annotation, biochemical, small-molecule microarray, 635 nm fluorescence (AID 1128); settings: anti-His Alexa647 antibody binding, higher = more signal;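 further: score merges feature fluorescence with signal-to-noise for each printed compound spot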
[2] = system: Human papillomavirus type 1a E7 protein (residues 1-88); test: HPV1a E7 small-molecule binders, primary screen, biochemical, small-molecule microarray, residues 1-88, 635 nm (AID 1129); settings: small-molecule microarray binding, fluorescence 635 nm; higher = more signal
[3] = target: Focal adhesion kinase 1 (Homo sapiens) (UniProt Q05397); test: small-molecule microarray binders of FAK, primary screen, biochemical, 635/667 nm fluorescence, BSA, DTT (AID 1130); settings: PTK2 binding, 635 nm fluorescence, higher = more signal;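 further: composite of spot emission at 667 nm and signal to noise over triplicate slides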
[4] = system: Fibrinogen (Alexa647-labelled); test: fibrinogen binders on compound microarrays, profiling panel, artefact control for SMM control-protein annotation, biochemical, small-molecule microarray, 635/667 nm fluorescence (AID 1131); settings: fibrinogen-A647 binding fluorescence, higher = more signal;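 further: z-score merges 667 nm fluorescence with per-spot signal-to-noise over triplicate slides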
[5] = target: Follistatin (Homo sapiens) (UniProt P19883); test: follistatin binders on small-molecule microarrays, primary screen, biochemical, small-molecule microarray, 635/667 nm fluorescence (AID 1132); settings: FST binding, 635 nm fluorescence, higher = more signal
[6] = target: Fibroblast growth factor 2 (Homo sapiens) (UniProt P09038); test: FGF2 binders on small-molecule microarrays, primary screen, biochemical, small-molecule microarray, 635/667 nm fluorescence (AID 1133); settings: small-molecule microarray binding, FGF2, fluorescence 635/667; higher = more signal
[7] = mitochondrial membrane potential change in A549 cells, profiling panel, cell-based, JC-1 fluorescence, basal, 24 h, 100 nL (AID 1138); settings: higher = more signal;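 further: A549 lung adenocarcinoma cells under basal conditions with no added stimulus; test concentration not given here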
Lefty1 = Lefty1 binders on small-molecule microarrays, primary screen, biochemical, small-molecule microarray, 635/667 nm fluorescence (AID 1139); settings: small-molecule microarray binding, fluorescence 635/667; higher = more signal
[8] = system: wheat germ agglutinin (Triticum aestivum), Alexa647-labelled; test: wheat germ agglutinin binders on compound microarrays, profiling panel, artefact control for SMM control-protein annotation, biochemical, small-molecule microarray, 635/667 nm fluorescence (AID 1140); settings: WGA-A647 binding, 635 nm fluorescence, higher = more signal;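 further: score merges 667 nm feature emission with signal to noise over triplicate slides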
[9] = target: Luciferin 4-monooxygenase (Photinus pyralis) (UniProt P08659); test: firefly luciferase enzyme inhibitors, primary screen, biochemical, luminescence, purified enzyme, 2006 set (AID 1141); settings: SteadyGlo luminescence, 30 min, higher = more signal, called active from +8 up or from −8 down;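 further: cell-free assay with purified firefly luciferase at 100 ng per well in PBS; test concentration not given here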
[10] = system: Wnt5a (protein binding on small-molecule microarray); test: Wnt5a binders on small-molecule microarray, primary screen, biophysical, 635/667 nm fluorescence (AID 1142); settings: 635 nm fluorescence, higher = more signal;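 further: fluorescence read at 667 nm with signal to noise per printed feature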
[11] = cell viability in Huh7 cells, primary screen, cytotoxicity control for HCV replication inhibitor project, CellTiter-Glo luminescence, basal, 48 h (AID 1143); settings: Huh7 HCV replicon, higher = more signal, called active from +8 up or from −8 down;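 further: Huh7 hepatoma cells carrying a hepatitis C replication reporter with no stimulus; test concentration not given here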
[12] = P. aeruginosa biofilm formation inhibitors, primary screen, PAO1 strain, BacTiter-Glo luminescence, LB-PBS (AID 1144); settings: 12 h, higher = more signal
[13] = CREB reporter modulators without forskolin, primary screen, cell-based, PC12, CRE-LacZ reporter, unstimulated (AID 1145); settings: no forskolin, luminescence, 4.5 h, higher = more signal, called active from +8 up or from −8 down
[14] = CREB reporter modulators under forskolin, primary screen, cell-based, PC12, CRE-LacZ reporter, forskolin-stimulated (AID 1146); settings: luminescence, 4.5 h, higher = more signal, called active from +8 up or from −8 down;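 further: PC12 cells with 6xCRE LacZ reporter stimulated by forskolin 10 µM; beta-galactosidase reporter signal reflecting CREB driven transcription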
[15] = target: Streptavidin (Streptomyces avidinii) (UniProt P22629); test: streptavidin binders on small-molecule microarray, primary screen, artefact control for SMM compound annotation, biophysical, 635/667 nm fluorescence (AID 1147); settings: streptavidin binding, higher = more signal;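 further: signal reflects streptavidin binding to arrayed compounds as a control protein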
[16] = small-molecule binders of probe aInhba, primary screen, biochemical, small-molecule microarray, 635/667 nm fluorescence (AID 1148); settings: higher = more signal;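 further: score merges 667nm spot fluorescence with signal-to-noise for antibody binding to printed compounds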
Torsin-1A (Homo sapiens) [17] = target: Torsin-1A (Homo sapiens) (UniProt O14656); test: torsin A binders from cell lysate, primary screen, small-molecule microarray, wild-type, 635/667 nm (AID 1149); settings: COS7 hTOR1A-WT lysate, 635 nm fluorescence, higher = more signal
Torsin-1A (Homo sapiens) [18] = target: Torsin-1A (Homo sapiens) (UniProt O14656); test: small-molecule binders of mutant TOR1A in lysate, primary screen, cell lysate, small-molecule microarray, COS7 lysate, 635/667 nm fluorescence (AID 1150); settings: COS7 hTOR1A mutant lysate, 635 nm fluorescence, higher = more signal;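 further: score pools 667 nm emission and signal to noise measuring lysate protein binding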
[19] = system: Sonic hedgehog protein (Shh); test: small-molecule binders of Shh protein, primary screen, biochemical, small-molecule microarray, 635/667 nm fluorescence (AID 1151); settings: small-molecule microarray binding, 635 nm fluorescence; higher = more signal;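 further: Shh protein binding to compounds spotted on small-molecule microarray slides; score combines spot fluorescence intensity with signal-to-noise across triplicate slides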

Sequence of Streptavidin (Streptomyces avidinii) (P22629 whole entry, looked up): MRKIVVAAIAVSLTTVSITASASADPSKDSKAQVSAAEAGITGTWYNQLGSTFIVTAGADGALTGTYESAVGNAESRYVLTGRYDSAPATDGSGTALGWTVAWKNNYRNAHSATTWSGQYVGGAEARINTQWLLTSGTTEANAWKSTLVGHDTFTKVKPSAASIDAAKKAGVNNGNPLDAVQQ
Sequence of Fibroblast growth factor 2 (Homo sapiens) (P09038 whole entry, looked up): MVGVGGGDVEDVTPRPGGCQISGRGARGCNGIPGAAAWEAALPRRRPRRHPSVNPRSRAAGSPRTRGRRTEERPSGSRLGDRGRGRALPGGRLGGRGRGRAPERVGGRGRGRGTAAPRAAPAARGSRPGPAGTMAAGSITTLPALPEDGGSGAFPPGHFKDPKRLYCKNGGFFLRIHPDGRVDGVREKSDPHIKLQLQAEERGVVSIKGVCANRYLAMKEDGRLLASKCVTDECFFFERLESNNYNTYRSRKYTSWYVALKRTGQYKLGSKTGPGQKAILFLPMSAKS
Sequence of Torsin-1A (Homo sapiens) (O14656 whole entry, looked up): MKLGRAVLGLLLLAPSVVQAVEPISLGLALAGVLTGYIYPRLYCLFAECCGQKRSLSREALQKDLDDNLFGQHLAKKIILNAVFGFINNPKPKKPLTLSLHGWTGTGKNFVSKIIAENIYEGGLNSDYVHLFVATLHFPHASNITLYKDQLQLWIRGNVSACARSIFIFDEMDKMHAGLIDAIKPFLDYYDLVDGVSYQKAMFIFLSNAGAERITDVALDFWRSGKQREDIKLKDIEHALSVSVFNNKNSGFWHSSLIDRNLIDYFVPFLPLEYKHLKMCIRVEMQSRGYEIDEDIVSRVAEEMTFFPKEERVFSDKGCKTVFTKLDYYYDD
Sequence of Focal adhesion kinase 1 (Homo sapiens) (Q05397 whole entry, looked up): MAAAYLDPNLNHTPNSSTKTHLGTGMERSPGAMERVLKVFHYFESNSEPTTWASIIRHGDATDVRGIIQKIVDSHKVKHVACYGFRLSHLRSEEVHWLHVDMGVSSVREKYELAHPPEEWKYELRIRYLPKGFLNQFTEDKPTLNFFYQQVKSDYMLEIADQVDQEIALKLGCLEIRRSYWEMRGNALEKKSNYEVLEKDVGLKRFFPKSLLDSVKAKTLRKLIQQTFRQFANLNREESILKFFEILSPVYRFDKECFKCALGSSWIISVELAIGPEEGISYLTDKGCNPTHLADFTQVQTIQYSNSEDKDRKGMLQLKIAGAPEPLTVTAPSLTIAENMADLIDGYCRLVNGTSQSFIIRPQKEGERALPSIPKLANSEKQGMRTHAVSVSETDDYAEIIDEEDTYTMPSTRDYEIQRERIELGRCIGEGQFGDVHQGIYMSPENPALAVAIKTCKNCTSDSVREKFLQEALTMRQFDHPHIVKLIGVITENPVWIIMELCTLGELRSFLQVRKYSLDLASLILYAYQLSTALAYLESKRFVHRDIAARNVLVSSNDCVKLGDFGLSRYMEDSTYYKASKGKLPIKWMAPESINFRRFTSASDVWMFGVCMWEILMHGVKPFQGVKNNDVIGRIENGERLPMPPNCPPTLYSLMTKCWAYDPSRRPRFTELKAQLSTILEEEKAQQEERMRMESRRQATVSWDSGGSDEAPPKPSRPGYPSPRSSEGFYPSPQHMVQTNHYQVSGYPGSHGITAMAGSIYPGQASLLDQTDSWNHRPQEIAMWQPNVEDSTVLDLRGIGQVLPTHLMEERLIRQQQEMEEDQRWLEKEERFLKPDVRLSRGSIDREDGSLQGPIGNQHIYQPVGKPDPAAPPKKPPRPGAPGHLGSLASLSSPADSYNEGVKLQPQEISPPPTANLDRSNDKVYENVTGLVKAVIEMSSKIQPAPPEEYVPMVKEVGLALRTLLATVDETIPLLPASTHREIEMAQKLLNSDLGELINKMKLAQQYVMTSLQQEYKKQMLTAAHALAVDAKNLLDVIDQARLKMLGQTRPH
Sequence of Follistatin (Homo sapiens) (P19883 whole entry, looked up): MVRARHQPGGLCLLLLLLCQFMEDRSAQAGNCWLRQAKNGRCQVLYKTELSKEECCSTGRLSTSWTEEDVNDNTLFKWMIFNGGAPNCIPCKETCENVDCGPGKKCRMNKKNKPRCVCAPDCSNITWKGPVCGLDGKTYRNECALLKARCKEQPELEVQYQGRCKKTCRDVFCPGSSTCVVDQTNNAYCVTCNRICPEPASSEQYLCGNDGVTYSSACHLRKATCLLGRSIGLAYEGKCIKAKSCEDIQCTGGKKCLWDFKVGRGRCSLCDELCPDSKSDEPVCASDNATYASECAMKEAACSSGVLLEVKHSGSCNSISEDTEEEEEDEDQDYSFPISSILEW
Sequence of Luciferin 4-monooxygenase (Photinus pyralis) (P08659 whole entry, looked up): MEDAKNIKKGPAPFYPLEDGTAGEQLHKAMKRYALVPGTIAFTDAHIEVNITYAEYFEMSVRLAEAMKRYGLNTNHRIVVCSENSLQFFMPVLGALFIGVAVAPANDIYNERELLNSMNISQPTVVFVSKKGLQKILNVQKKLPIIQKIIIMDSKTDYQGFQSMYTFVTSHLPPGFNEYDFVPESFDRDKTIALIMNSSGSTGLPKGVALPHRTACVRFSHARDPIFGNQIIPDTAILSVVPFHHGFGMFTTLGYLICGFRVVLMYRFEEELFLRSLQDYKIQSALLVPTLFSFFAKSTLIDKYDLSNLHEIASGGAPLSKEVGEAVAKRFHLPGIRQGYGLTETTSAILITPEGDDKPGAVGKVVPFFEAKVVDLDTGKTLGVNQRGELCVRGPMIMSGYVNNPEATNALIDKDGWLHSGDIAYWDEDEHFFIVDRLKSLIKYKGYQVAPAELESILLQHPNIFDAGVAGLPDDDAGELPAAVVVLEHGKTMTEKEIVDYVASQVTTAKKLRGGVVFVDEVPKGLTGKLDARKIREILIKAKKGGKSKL

| Structure (SMILES) | composite z-score [1] | composite z-score [2] | composite z-score [3] | composite z-score [4] | composite z-score [5] | composite z-score [6] | z-score [7] | composite z-score (Lefty1) | composite z-score [8] | z-score [9] | composite z-score [10] | z-score [11] | z-score [12] | z-score [13] | z-score [14] | composite z-score [15] | composite z-score [16] | composite z-score (Torsin-1A (Homo sapiens) [17]) | composite z-score (Torsin-1A (Homo sapiens) [18]) | composite z-score [19] |
| --- | --- | --- | --- | --- | --- | --- | --- | --- | --- | --- | --- | --- | --- | --- | --- | --- | --- | --- | --- | --- |
| C=C(C(=O)CC[C@@H](OC(=O)c1cccnc1)c1ccc(CO)o1)C(C)C | -0.403 | 0.799 | 0.113 | 0.82 | 1.26 | 1.1 | 0.288 | 1.56 | 0.187 | -1.96 (inactive) | 0.27 | 0.184 (inactive) | 0.228 (inactive) | 0.48 (inactive) | -0.135 (inactive) | 0.156 | 0.209 | 0.787 | 0.584 | 1.75 |
| CCOC(=O)C[C@H]1[C@H](OC(=O)c2ccc(C(=O)c3ccccc3)cc2)[C@@H](NC(=O)c2ccc3ccccc3n2)c2cc(OCCCO)ccc2N1C(=O)c1ccc2ccccc2n1 | -0.0631 | 1.06 | -0.0481 | 0.887 | 0.37 | 0.146 | 1.5 | 0.105 | 0.515 | -0.857 (inactive) | 0.211 | 0.0729 (inactive) | -0.754 (inactive) | 2.05 (inactive) | -1.22 (inactive) | 0.47 | 0.0778 | 0.323 | 0.134 | -0.0692 |
| COC(=O)[C@@]1(Cc2ccc(F)cc2)[C@H]2c3cc(C(=O)N4CCCC4)n(Cc4ccc(Cl)c(C(F)(F)F)c4)c3C[C@H]2CN1C(=O)c1ccccc1 | 2.45 | 1.23 | 0.777 | 1.01 | 1.08 | -0.716 | 0.815 | -0.862 | 1.22 | 1.18 (inactive) | 1.99 | -2.95 (inactive) | 0.678 (inactive) | 0.204 (inactive) | 1.49 (inactive) | 2.28 | 1.35 | 0.0817 | 0.51 | -0.239 |
| C=CCNC(=O)[C@@H]1[C@H]2C(=O)O[C@H](c3ccccc3)[C@H](c3ccccc3)N2[C@H](c2ccccc2OCCO)[C@@]12C(=O)N(C(=O)OCCOC)c1ccc(C#CCC(C(=O)OC)C(=O)OC)cc12 | 1.39 | 1.23 | 1.25 | 0.896 | 1.04 | 1.42 | -0.453 | 1.11 | 1.12 | 0.112 (inactive) | 0.978 | -5.68 (inactive) | 0.0376 (inactive) | -0.195 (inactive) | -0.569 (inactive) | 1.63 | 0.86 | 0.612 | 1.56 | 2.04 |
| COCCOC(=O)N1C(=O)[C@@]2(c3cc(C#Cc4ccc(OC)cc4)ccc31)[C@H](c1ccc(OCCO)cc1)N1[C@H](c3ccccc3)[C@H](c3ccccc3)OC(=O)[C@H]1[C@@H]2C(=O)N1CCc2cc(OC)c(OC)cc2C1 | 0.512 | 1.08 | 0.272 | -0.122 | 1.25 | 1.24 | -1.35 | 1.13 | -0.12 | -0.584 (inactive) | 0.377 | -2.85 (inactive) | -1.61 (inactive) | -1.15 (inactive) | -1.33 (inactive) | 0.482 | -0.0736 | 0.37 | 0.454 | 1.85 |
